Common to all, as to conditions: concentration: 1 μM, replicates: in singlicate; n = 1
The subject of test [1] is MYLK.
For test [2], the system named is MYO3A.
The test system of test [3] is MYO3B.
In test [4] the test system is T1, NDR1.
T1 construct: gene STK38

For test [5], the system named is NDR2.
In test [6] the test system is NEK10.
The test system of test [7] is NEK11.
For test [8], the system named is NEK1.
Test [9] deals with NEK2.
Test [10] relates to NEK3.
Test [11] concerns NEK4.
Test [12] has as its system NEK5.
For test [13], the system named is NEK6.
For test [14], the system named is NEK7.
Test [15] concerns NEK9.
The subject of test [16] is T2, NIK.
T2 construct: gene MAP3K14

For test [17], the system named is T3, NIM1.
T3 construct: gene MGC42105

Test [18] concerns NLK.
The subject of test [19] is T4, OSR1.
T4 construct: gene OXSR1

In test [20] the test system is PAK1.

Each structure is given as a SMILES string.

Here are results for twelve molecules from paper PMC5540273 (PLoS ONE, 2017).
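Further: KINOMEscan kinase panel screen.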

In the case of `Cn1c(=O)c(F)c(Nc2ccc(I)cc2F)c2c(=O)n(OC[C@H](O)CO)cnc21`, the “%Inh” value in test [1] turned out to be 22%; in test [2], 0%; in test [3], 28%; in test [4], 7%; in test [5], 3%; in [6], 0%. The “%Inh” value worked out at 0% in test [7]; 0% in test [8]; 14% in [9]; 35% in test [10]; 0% in [11]; 4% in test [12]. Moreover, the “%Inh” value in test [13] is given as 30%; in test [14], 0%; in test [15], 0%; in test [16], 0%; in [17], 0%; in test [18], 0%. Further, the “%Inh” value in [19] and in [20] was 0% throughout.
`Nc1ncnc2c1ncn2-c1cccc2ccccc12` [SKF-97184]: the “%Inh” value in test [1] was found to be 0%; in test [2], 0%; in test [3] it was 27%; in [4], 29%; in test [5] it was 4%; in [6], 0%. The “%Inh” value in test [7] was 27%; in [8] it was 11%; in test [9], 0%; in test [10] it was 31%; in test [11] it was 0%; in [12], 0%. Moreover, the “%Inh” value is given as 0% in test [13]; 0% in test [14]; 0% in [15]; 2% in test [16]; 13% in test [17]; 0% in test [18]. The “%Inh” value amounted to 0% in test [19] and 3% in test [20].
Regarding `O=C(NCc1cccs1)c1cc(C(=O)c2c(Cl)cccc2Cl)c[nH]1` [GW823670], the “%Inh” value is reported as 0% in test [1]; 0% in test [2]; 18% in [3]; 26% in [4]; 14% in test [5]; 0% in test [6]. Further, the “%Inh” value in test [7] was found to be 0%; in test [8] it was 15%; in [9], 0%; in test [10], 20%; in test [11], 0%; in test [12] it was 17%. Moreover, the “%Inh” value is 0% in test [13]; 0% in test [14]; 0% in [15]; 0% in test [16]; 2% in test [17]; 0% in test [18]. Further, the “%Inh” value stood at 0% in [19] and 5% in [20].
For the molecule `Nc1nc(N)c2nc(-c3ccccc3)[nH]c2n1` [SKF-12778], the “%Inh” value in test [1] is recorded as 0%; in test [2], 0%; in [3] it was 19%; in [4] it was 33%; in test [5], 0%; in [6], 58%. Besides, the “%Inh” value in test [7] was 13%; in test [8], 0%; in [9], 0%; in [10], 0%; in test [11], 8%; in [12], 10%. Also, the “%Inh” value in [13] was found to be 5%; in test [14], 9%; in test [15], 6%; in [16] it was 0%; in test [17], 0%; in test [18], 2%. Further, the figures for the “%Inh” value in test [19] and in [20] were 22% and 0%, respectively.
Regarding `Nc1n[nH]c2nnc(-c3ccccc3)c(-c3ccccc3)c12` [GW554060], the “%Inh” value in test [1] came to 16%; in [2] it was 0%; in [3], 0%; in [4], 9%; in [5] it was 10%; in test [6] it was 9%. For the same molecule, the “%Inh” value in [7] came to 5%; in [8] it was 0%; in test [9], 0%; in test [10], 4%; in test [11], 0%; in [12], 0%. Besides, the “%Inh” value in test [13] is 0%; in test [14], 0%; in [15], 0%; in test [16], 100%; in [17], 28%; in test [18], 0%. Also, the entries for the “%Inh” value in [19] and in test [20] were 9% and 0%, respectively.
Consider `COc1cccc(C2=C(Nc3cccc(C(=O)O)c3)C(=O)NC2=O)c1` [SB-390770], for which the “%Inh” value was found to be 0% in [1]; 0% in [2]; 8% in test [3]; 0% in test [4]; 0% in [5]; 40% in test [6]. For the same molecule, the “%Inh” value in test [7] is recorded as 36%; in test [8] it was 0%; in [9], 0%; in test [10], 0%; in test [11], 0%; in [12], 14%. In addition, the “%Inh” value came out at 1% in [13]; 0% in test [14]; 9% in test [15]; 0% in test [16]; 0% in [17]; 8% in test [18]. The “%Inh” value in test [19] amounted to 16%; in [20], 0%.
On to `Nc1nc(-c2ccccc2F)c(-c2ccnc3ccccc23)s1` [GW560459], for which the “%Inh” value in [1] is on record as 11%; in [2], 20%; in test [3], 0%; in test [4], 16%; in [5], 0%; in test [6] it was 3%. Also, the “%Inh” value in test [7] is reported as 0%; in test [8], 7%; in test [9] it was 0%; in test [10], 1%; in test [11], 0%; in [12] it was 0%. The “%Inh” value amounted to 0% in [13]; 8% in test [14]; 53% in [15]; 17% in test [16]; 22% in test [17]; 27% in test [18]. Further, the “%Inh” value worked out at 4% in test [19] and 18% in test [20].
Turning to `O=C(Nc1n[nH]c2cc(-c3ccccc3F)ccc12)C1CC1` [SB-733371], the “%Inh” value in [1] worked out at 0%; in test [2], 22%; in test [3], 0%; in [4], 37%; in test [5], 2%; in [6], 0%. Moreover, the “%Inh” value worked out at 12% in test [7]; 0% in test [8]; 0% in test [9]; 16% in test [10]; 0% in test [11]; 0% in test [12]. For the same molecule, the “%Inh” value in test [13] is given as 0%; in test [14] it was 11%; in [15], 0%; in [16], 0%; in test [17], 0%; in [18], 15%. Also, the “%Inh” value in [19] and in test [20] was 0% throughout.
Consider `CCCNC(=O)Nc1ccc(Oc2ncnc3ccn(C)c23)cc1`, for which the “%Inh” value in [1] was 0%; in [2], 0%; in test [3] it was 40%; in test [4], 3%; in [5], 0%; in test [6], 0%. In addition, the “%Inh” value is given as 0% in test [7]; 0% in test [8]; 0% in [9]; 33% in test [10]; 0% in [11]; 0% in test [12]. Also, the “%Inh” value in test [13] is on record as 13%; in [14], 0%; in [15] it was 11%; in test [16], 0%; in test [17], 0%; in test [18] it was 0%. Moreover, the “%Inh” value in test [19] and in [20] was 17% each time.
As for `C[C@@H]1CC[C@H](C(=O)NC2CCCCC2)CN1c1cc(-c2ccc3c(N)n[nH]c3c2)nc(N)n1` [GSK2291363], the “%Inh” value in [1] is 52%; in test [2], 36%; in test [3], 0%; in test [4], 14%; in [5], 7%; in [6], 29%. In addition, the “%Inh” value in test [7] was found to be 0%; in [8] it was 10%; in [9] it was 0%; in test [10] it was 12%; in [11], 18%; in test [12] it was 22%. Moreover, the “%Inh” value is reported as 26% in test [13]; 0% in [14]; 25% in [15]; 32% in [16]; 14% in test [17]; 7% in test [18]. In addition, the “%Inh” value in test [19] was 17%; in [20], 15%.
With `Cc1c(Cn2c(C)nn3c(=O)cc(N4CCO[C@H](C)C4)nc23)cccc1C(F)(F)F` [GSK2373690], the “%Inh” value in [1] is reported as 12%; in test [2], 0%; in [3], 0%; in test [4] it was 6%; in test [5] it was 0%; in [6], 6%. The “%Inh” value was 0% in test [7]; 0% in [8]; 24% in [9]; 2% in test [10]; 31% in [11]; 0% in test [12]. The “%Inh” value in test [13] amounted to 1%; in test [14], 0%; in test [15], 0%; in test [16] it was 2%; in [17] it was 0%; in [18], 27%. Further, the “%Inh” value in test [19] was found to be 22%; in test [20] it was 0%.
`CCn1c(-c2ccoc2)nc2cnccc21` [SB-733887]: the “%Inh” value in test [1] was 11%; in test [2], 6%; in [3], 0%; in test [4] it was 0%; in test [5] it was 0%; in test [6] it was 19%. In addition, the “%Inh” value is listed as 12% in [7]; 2% in test [8]; 0% in test [9]; 16% in [10]; 22% in [11]; 4% in test [12]. The “%Inh” value in [13] is given as 5%; in [14], 0%; in test [15] it was 0%; in test [16], 21%; in test [17], 11%; in test [18], 7%. Further, the “%Inh” value was 9% in test [19] and 12% in test [20].
